Laboratory results published in the supplement of paper PMC12669032.

Tests used:
Assay in all cases: growth AUC relative to DMSO control (median of replicates) (fraction); higher = more growth (less inhibition), active = hit call of the paper
Conditions in all cases: 20 µM; 24 h;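 active = AUC reduced over 20% with Padj below 0.05 in at least 2 of 3 replicates; inactive = otherwise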
[1] = tested on: Akkermansia muciniphila
In short: (§1)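 For each compound at 20 µM (1% DMSO), gut bacterial monocultures seeded at OD600 0.05 grew anaerobically in mGAM at 37 °C in round-bottom 96-well plates. Hourly OD600 readings over 24 h gave growth curves whose minimum OD was set to 0. Area under these curves was normalised to the plate median of solvent-only wells, or to row and column medians on the industrial chemical plate. Values are medians of three biological replicates grown on separate days.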

[2] = tested on: Bacteroides caccae
In short: as §1

[3] = tested on: Bacteroides clarus
In short: as §1

[4] = tested on: Bacteroides dorei
In short: as §1

[5] = tested on: Bacteroides stercoris
In short: as §1

[6] = tested on: Bacteroides thetaiotaomicron
In short: as §1

[7] = tested on: Bacteroides uniformis
In short: as §1

[8] = tested on: Bifidobacterium longum subsp. longum
In short: as §1

[9] = tested on: Clostridium difficile
In short: as §1

[10] = tested on: Collinsella aerofaciens
In short: as §1

[11] = tested on: Coprococcus comes
In short: as §1

[12] = tested on: Escherichia coli ED1a
In short: as §1

[13] = tested on: Escherichia coli IAI1
In short: as §1

[14] = tested on: Eubacterium rectale
In short: as §1

[15] = tested on: Fusobacterium nucleatum subsp. animalis
In short: as §1

[16] = tested on: Lactobacillus gasseri
In short: as §1

[17] = tested on: Lactobacillus paracasei
In short: as §1

[18] = tested on: Odoribacter splanchnicus
In short: as §1

[19] = tested on: Parabacteroides distasonis
In short: as §1

[20] = tested on: Parabacteroides merdae
In short: as §1

Measured: growth AUC

COC(=O)c1ccccc1S(=O)(=O)NC(=O)N(C)c1nc(C)nc(OC)n1
inactive: [1] 0.981 | [2] 0.984 | [3] 0.979 | [4] 0.984 | [5] 1.05 | [6] 0.99 | [7] 1 | [8] 1.01 | [9] 0.984 | [10] 1.03 | [11] 1.01 | [12] 0.982 | [13] 0.978 | [14] 0.968 | [15] 1 | [16] 1.06 | [17] 0.992 | [18] 1.01 | [19] 0.98 | [20] 1

Cc1nc(N(C)C)nc(OC(=O)N(C)C)c1C
inactive: [1] 1.02 | [2] 0.997 | [3] 0.989 | [4] 1.05 | [5] 1.05 | [6] 1.02 | [7] 0.977 | [8] 0.826 | [9] 1.05 | [10] 1.04 | [11] 1.01 | [12] 0.998 | [13] 0.992 | [14] 0.98 | [15] 1 | [16] 1.1 | [17] 0.978 | [18] 1.01 | [19] 1.03 | [20] 1.04

COP(N)(=S)Oc1ccccc1C(=O)OC(C)C (stereo not given)
inactive: [1] 1.19 | [2] 1.02 | [3] 0.981 | [4] 0.893 | [5] 0.979 | [6] 0.998 | [7] 0.999 | [8] 1.03 | [9] 0.993 | [10] 0.993 | [11] 1.03 | [12] 0.969 | [13] 0.982 | [14] 1.04 | [15] 0.97 | [16] 0.906 | [17] 0.944 | [18] 0.898 | [19] 0.877 | [20] 0.986

O=C(O)C(F)(F)C(F)(F)C(F)(F)C(F)(F)C(F)(F)C(F)(F)C(F)(F)C(F)(F)F
inactive: [1] 1.01 | [2] 1 | [3] 1.02 | [4] 1.03 | [5] 1.08 | [6] 1.07 | [7] 1.02 | [8] 1.03 | [9] 0.997 | [10] 0.997 | [11] 1.01 | [12] 1.01 | [13] 1.01 | [14] 0.99 | [15] 1 | [16] 1 | [17] 1.03 | [18] 1.07 | [19] 1.18 | [20] 1.01

CCOP(=O)(OCC)Oc1ccc([N+](=O)[O-])cc1
inactive: [1] 0.962 | [2] 1.03 | [3] 0.999 | [4] 1.01 | [5] 1.08 | [6] 1.01 | [7] 1 | [8] 1.15 | [9] 1.03 | [10] 1.05 | [11] 1.03 | [12] 0.988 | [13] 1.03 | [14] 0.91 | [15] 1.06 | [16] 1.02 | [17] 1.04 | [18] 1.05 | [19] 0.999 | [20] 0.986

CCCSC(=O)N(CCC)CCC
inactive: [1] 0.868 | [2] 0.991 | [3] 0.957 | [4] 1.02 | [5] 0.946 | [6] 1.01 | [7] 1.02 | [8] 1.04 | [9] 1.01 | [10] 0.967 | [11] 0.994 | [12] 0.974 | [13] 0.985 | [14] 1.01 | [15] 1 | [16] 1.01 | [17] 0.954 | [18] 1.01 | [19] 0.995 | [20] 0.991

O=C(O)c1cc(Cl)ccc1Cl
inactive: [1] 0.97 | [2] 0.998 | [3] 0.989 | [4] 0.961 | [5] 0.89 | [6] 1 | [7] 1.03 | [8] 1.17 | [9] 1.02 | [10] 0.952 | [11] 0.994 | [12] 0.97 | [13] 0.984 | [14] 1.02 | [15] 0.994 | [16] 0.869 | [17] 0.934 | [18] 1.08 | [19] 0.978 | [20] 0.96

C#CCOS(=O)OC1CCCCC1Oc1ccc(C(C)(C)C)cc1 (mixture of isomers)
inactive: [1] 1.08 | [2] 0.98 | [3] 0.976 | [4] 0.984 | [5] 0.916 | [6] 0.991 | [7] 0.99 | [8] 0.908 | [9] 0.956 | [10] 0.975 | [11] 1.02 | [12] 1.03 | [13] 0.968 | [14] 1 | [15] 1.05 | [16] 0.928 | [17] 0.987 | [18] 0.946 | [19] 0.964 | [20] 0.933

CC(C)(C)C(O)C(Oc1ccc(-c2ccccc2)cc1)n1cncn1 (mixture of isomers)
inactive: [1] 1.01 | [2] 0.919 | [3] 0.874 | [4] 0.926 | [5] 1.11 | [6] 0.938 | [7] 0.899 | [8] 0.847 | [9] 0.924 | [10] 0.995 | [11] 1 | [12] 1.01 | [13] 1.05 | [14] 0.964 | [15] 1.07 | [16] 0.949 | [17] 0.958 | [18] 0.952 | [19] 0.918 | [20] 0.976

CC1(C)C(/C=C(\Cl)C(F)(F)F)C1C(=O)OC(C#N)c1cccc(Oc2ccccc2)c1 (stereo not given)
inactive: [1] 0.989 | [2] 0.951 | [3] 1.02 | [4] 1.01 | [5] 1.19 | [6] 0.995 | [7] 0.993 | [8] 1.12 | [9] 1.04 | [10] 0.969 | [11] 1.01 | [12] 1.05 | [13] 1.02 | [14] 1.03 | [15] 1.12 | [16] 0.895 | [17] 1.08 | [18] 0.878 | [19] 1.03 | [20] 1.03

CCC(C)(C)c1ccc(O)cc1
inactive: [1] 0.91 | [2] 1.01 | [3] 0.981 | [4] 1.03 | [5] 0.859 | [6] 1 | [7] 1 | [8] 1.08 | [9] 1.06 | [10] 1.01 | [11] 1.03 | [12] 0.978 | [13] 0.985 | [14] 0.953 | [15] 1 | [16] 0.957 | [17] 0.999 | [18] 1.08 | [19] 1.03 | [20] 1.01

Oc1ccc(Cl)cc1Cc1cc(Cl)ccc1O
active: [1] 0.202 | [2] 0.416 | [3] 0.154 | [5] 0.00782 | [6] 0.359 | [7] 0.163 | [8] 0.598 | [9] 0.633 | [12] 0.793 | [13] 0.684 | [14] 0.497 | [16] 0.115 | [17] 0.47 | [18] 0.0459 | [19] 0.0176 | [20] 0.0937
inactive: [4] 0.765 | [10] 0.878 | [11] 0.965 | [15] 0.845

COCCN(C(=O)CCl)c1c(C)cccc1C
inactive: [1] 0.91 | [2] 0.969 | [3] 0.967 | [4] 1.02 | [5] 0.967 | [6] 0.989 | [7] 0.973 | [8] 0.851 | [9] 1 | [10] 1.02 | [11] 0.983 | [12] 1 | [13] 0.973 | [14] 0.854 | [15] 0.939 | [16] 1.02 | [17] 0.831 | [18] 0.965 | [19] 0.968 | [20] 0.985

Nc1cc(Cl)cc(C(=O)O)c1Cl
inactive: [1] 1.03 | [2] 0.975 | [3] 1.02 | [4] 1.04 | [5] 1.06 | [6] 1 | [7] 0.958 | [8] 1.04 | [9] 1.01 | [10] 1.06 | [11] 0.992 | [12] 1.01 | [13] 1.04 | [14] 1.01 | [15] 0.994 | [16] 1.13 | [17] 1.03 | [18] 1.09 | [19] 1.01 | [20] 0.977

Oc1c(Cl)ccc(Cl)c1Cl
inactive: [1] 1.04 | [2] 0.927 | [3] 0.968 | [4] 0.954 | [5] 1.15 | [6] 0.987 | [7] 0.981 | [8] 1.02 | [9] 1 | [10] 0.937 | [11] 0.98 | [12] 1.02 | [13] 0.985 | [14] 0.969 | [15] 1.05 | [16] 0.922 | [17] 1.01 | [18] 0.915 | [19] 0.911 | [20] 0.981

C[C@@H](Oc1ccc(Cl)cc1Cl)C(=O)O
inactive: [1] 1.14 | [2] 0.98 | [3] 1 | [4] 0.925 | [5] 1.26 | [6] 1 | [7] 0.965 | [8] 0.982 | [9] 0.949 | [10] 0.977 | [11] 0.967 | [12] 1.02 | [13] 1.02 | [14] 1.17 | [15] 1.07 | [16] 0.906 | [17] 0.949 | [18] 0.98 | [19] 0.964 | [20] 1.01

CC(C)C1(C)N=C(c2nc3ccccc3cc2C(=O)O)NC1=O (stereo not given)
inactive: [1] 0.971 | [2] 1.01 | [3] 1.02 | [4] 0.957 | [5] 1.03 | [6] 0.992 | [7] 1.01 | [8] 0.967 | [9] 0.958 | [10] 0.962 | [11] 1.01 | [12] 0.985 | [13] 0.983 | [14] 0.965 | [15] 1.02 | [16] 1.03 | [17] 0.891 | [18] 0.908 | [19] 0.986 | [20] 0.997

CNC(=O)/C(=N\OC)c1ccccc1Oc1ccccc1
inactive: [1] 0.873 | [2] 0.981 | [3] 0.959 | [4] 0.97 | [5] 0.953 | [6] 1.02 | [7] 0.998 | [8] 0.987 | [9] 1.01 | [10] 1.03 | [11] 1.01 | [12] 1.01 | [13] 1 | [14] 0.963 | [15] 0.974 | [16] 1.05 | [17] 0.986 | [18] 0.961 | [19] 1.02 | [20] 0.99

Cc1cc(C2CC2)nc(Nc2ccccc2)n1
inactive: [1] 0.934 | [2] 0.979 | [3] 0.939 | [4] 0.916 | [5] 0.756 | [6] 0.903 | [7] 0.981 | [8] 1.04 | [9] 0.959 | [10] 0.953 | [11] 1.04 | [12] 0.984 | [13] 0.962 | [14] 1.05 | [15] 1.03 | [16] 0.982 | [17] 0.969 | [18] 1.04 | [19] 1.01 | [20] 0.894

CC(C)(C)c1ccc(CSc2cnn(C(C)(C)C)c(=O)c2Cl)cc1
inactive: [1] 0.971 | [2] 0.95 | [3] 0.959 | [4] 0.991 | [5] 1.07 | [6] 0.975 | [7] 0.986 | [8] 0.97 | [9] 0.963 | [10] 0.999 | [11] 0.976 | [12] 1 | [13] 0.986 | [14] 0.966 | [15] 1.05 | [16] 0.945 | [17] 1.16 | [18] 1.07 | [19] 0.988 | [20] 0.962

N#CCNC(=O)c1cnccc1C(F)(F)F
inactive: [1] 0.888 | [2] 1.01 | [3] 0.959 | [4] 1 | [5] 0.966 | [6] 0.988 | [7] 0.99 | [8] 0.961 | [9] 0.99 | [10] 1.01 | [11] 0.993 | [12] 1.01 | [13] 0.961 | [14] 0.97 | [15] 0.991 | [16] 1.06 | [17] 0.974 | [18] 1.02 | [19] 1.02 | [20] 1.03
